Screening data (PubChem BioAssay)
MITF inh: inhibitors of human MITF; AlphaScreen MITF homodimerization, bead proximity signal; inhibition, % at 2.6 µM; 650,000 compounds, 0.91% hits; in the data active = inhibition above about 50%
FBW7 activator: activators of human E3 ligase FBW7 | Q969H0 | AlphaScreen FBW7–phospho-cyclin E peptide binding, activator screen | normalized activity (activation), % at 26.1 µM | 650,000 compounds, 0.13% hits | AID 1259310; in the data active = normalized activity above about 1.9%;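 note: purified mutant Fbw7 with reduced substrate affinity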
TEAD-YAP inh: TEAD-YAP interaction inhibition. HEK-TIYL cells, TEAD-Gal4/YAP UAS-luciferase luminescence. inhibition, % at 9.12 µM. 640,000 compounds, 1.4% hits. AID 1259422; in the data active = inhibition above about 32%
GPR151 ag: human GPR151 activation | PathHunter beta-arrestin GPR151 cells, luminescence | activation, % at 11.2 µM | 650,000 compounds, 1% hits | AID 1508602; in the data active = activation above about 4.9%
GPR151 confirm: human GPR151 activation, confirmation screen | shares compounds with GPR151 ag | GPR151 PathHunter beta-arrestin cells, luminescence, 90 min; % of EA-reagent control over plate median | activation, % at 11.2 µM | 6,700 tested, under 10 active | AID 1508609;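 active = mean percent activation across replicates above the confirmation screen cutoff of 4.91%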
GPR119 counter: counter-screen for GPR151 activators: effect on human GPR119. shares compounds with GPR151 ag. GPR119 PathHunter beta-arrestin cells, luminescence, 90 min; 0 = compound-well median, 100 = enzyme-acceptor control. activation, % at 11.2 µM. 6,700 compounds, 0.3% hits;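 active = mean percent activation in the counterscreen above 29.09%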;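 note: counterscreen on off-target GPR119 to flag nonselective hits from the GPR151 activator screen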
Target sequence (Q8TDV5 whole entry, looked up): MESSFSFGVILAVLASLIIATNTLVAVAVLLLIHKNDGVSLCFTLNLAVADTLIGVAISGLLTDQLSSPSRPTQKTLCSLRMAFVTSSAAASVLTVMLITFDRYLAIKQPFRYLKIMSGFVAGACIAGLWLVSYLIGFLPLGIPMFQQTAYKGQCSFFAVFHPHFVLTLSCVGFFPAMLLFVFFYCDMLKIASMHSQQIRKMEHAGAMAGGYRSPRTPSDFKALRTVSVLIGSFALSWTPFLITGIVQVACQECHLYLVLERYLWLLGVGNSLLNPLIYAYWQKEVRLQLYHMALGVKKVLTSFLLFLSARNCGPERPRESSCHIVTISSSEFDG
Each line names hits and unclear results; the compound was inactive in the other large screens (follow-up assays come after a bar, where shown). Only some compounds are listed: those with a hit (about 3.5% of all), similar ones and a draw of the others.

COc1ccc(S(=O)(=O)NCCOC23CC4CC(CC(C4)C2)C3)cc1C	GPR151 ag 5.3 | GPR151 confirm inactive | GPR119 counter inactive
Cc1ccc(NC(=O)N2CCC(C(=O)NCCC3=CCCCC3)CC2)cc1	GPR151 ag 5.0 | GPR151 confirm inactive | GPR119 counter inactive
COc1ccc(-c2csc(/C(C#N)=C/Nc3ccc(C(N)=O)cc3)n2)cc1OC	none
Cc1cc(C(=O)O/N=C(\N)c2ccc(Br)cc2)ccc1[N+](=O)[O-]	GPR151 ag 6.4 | GPR151 confirm inactive | GPR119 counter inactive
COc1ccccc1/C=N/NC(=O)c1ccccc1O	GPR151 ag 7.1 | GPR151 confirm inactive | GPR119 counter inactive
CCc1cc(OCCCN2CCNCC2)ccc1Cl	none
N#Cc1c(-c2ccccc2)cc(-c2cccc([N+](=O)[O-])c2)c(C#N)c1N	GPR151 ag 5.9 | GPR151 confirm inactive | GPR119 counter inactive
COc1ccc(C2CC(c3cccs3)=NN2C(=O)CSc2nnc(CNC(=O)c3cccc(OC)c3)n2-c2ccccc2)cc1 (centres undefined)	GPR151 ag 5.8 | GPR151 confirm inactive | GPR119 counter inactive
NC(C(=O)O)C(O)c1ccccc1 (centres undefined)	none
CCNc1nc(NC(C)(C)C)nc(Oc2ccc(=O)[nH]n2)n1	GPR151 ag 5.1 | GPR151 confirm inactive | GPR119 counter inactive
O=C(COC(=O)c1ccc2ccccc2n1)c1ccc(Cl)c(Cl)c1	GPR151 ag 5.6 | GPR151 confirm inactive | GPR119 counter inactive
COc1cccc(/C=N/NC(=O)c2[nH]nc(-c3ccccc3)c2C)c1O	GPR151 ag 7.6 | GPR151 confirm inactive | GPR119 counter inactive
CCc1c(C)nc2sc(C(=O)c3ccccc3)c(N)c2c1C	none
CCOc1ccc(NC(=O)CN2N=NC3C(=O)N(c4ccc(Cl)cc4)C(=O)C32)cc1 (centres undefined)	GPR151 ag 5.7 | GPR151 confirm inactive | GPR119 counter inactive
COC(=O)c1ccc(/C=N/NC(=O)c2cc3ccccc3cc2O)cc1	none
O=C(Nc1ccccc1[N+](=O)[O-])c1cc(Br)ccc1Cl	GPR151 ag 5.9 | GPR151 confirm inactive | GPR119 counter inactive
Nc1cccc(-c2cc(C(=O)O)c3cc(Br)ccc3n2)c1	GPR151 ag 6.7 | GPR151 confirm inactive | GPR119 counter inactive
COc1ccc(-c2cc(=O)c3cc(O)ccc3o2)cc1OC	none
CCOC(=O)c1cnc2c(OC)cccc2c1Nc1ccccc1OC	none
C/C(N)=N\S(=O)(=O)c1ccc([N+](=O)[O-])cc1	none
CCn1cc(CN2CCC(n3nccc3NC(=O)c3ccc(OC)cc3)CC2)cn1	GPR151 ag 5.2 | GPR151 confirm inactive | GPR119 counter inactive
O=C1CCC(C(=O)OCC(=O)c2ccc(Cl)cc2)=NN1	none
CC(NS(C)(=O)=O)c1ccccc1 (centres undefined)	GPR151 ag 6.3 | GPR151 confirm inactive | GPR119 counter inactive
CC1CCN(C2=NC(=O)/C(=C\c3ccccc3Cl)S2)CC1	none
CC(NC(=O)/C=C/c1cccs1)c1ccccc1 (centres undefined)	none
CCN(CC)CCNC1CCN(c2ccc(NC(=O)c3cccc(Cl)c3)cc2)CC1	none
COc1ccc(CC(=O)NC(C)C(c2cccs2)N2CCN(c3ccc(OC)cc3)CC2)cc1 (centres undefined)	none
CCC(=O)N1c2ccccc2NC2=C(C(=O)CC(C)(C)C2)C1c1ccc([N+](=O)[O-])cc1 (centres undefined)	none
CCCCCCCNc1nc(OC)nc(N2CCCCC2)n1	none
COc1ccc(C2CC(=O)C3=C(C2)Nc2ccccc2N(C(=O)C(F)(F)F)C3c2ccccc2)cc1 (centres undefined)	GPR151 ag 5.1 | GPR151 confirm inactive | GPR119 counter inactive
CCCC(=O)Nc1nn2c(-c3cccc(OC)c3)nnc2s1	GPR151 ag 5.2 | GPR151 confirm inactive | GPR119 counter inactive
Cc1cnc(NCCCN2CCCC2=O)nc1NCCCN1CCCC1=O	GPR151 ag 6.8 | GPR151 confirm inactive | GPR119 counter inactive
COc1ccccc1N1CCN(C(=O)Cc2c(F)cccc2Cl)CC1	none
Oc1ccc(CCNc2nc(Nc3ncccn3)nc3c2ncn3-c2ccccc2)cc1	none
CC(C(=O)c1ccccc1)C1(O)C(=O)Nc2ccc(Cl)cc21 (centres undefined)	none
CCCCCC(=O)N1c2ccccc2NC2=C(C(=O)CC(c3ccc(OC)cc3)C2)C1c1ccc(F)cc1 (centres undefined)	none
O=C(Nc1nc(-c2ccc(Cl)cc2Cl)cs1)c1ccco1	none
O=S(=O)(c1ccc2oc(-c3ccc(Cl)cc3)nc2c1)c1ccc2oc(-c3ccc(Cl)cc3)nc2c1	GPR151 ag 5.7 | GPR151 confirm inactive | GPR119 counter inactive
Cn1nnc2cc(NC(=O)NCc3ccccc3)ccc21	GPR151 ag 6.3 | GPR151 confirm inactive | GPR119 counter inactive
O=C(CN1CCN(c2nc(-c3ccccc3)cs2)CC1)Nc1ccccc1[N+](=O)[O-]	none
Cc1cc(NC(=O)c2cc3ccccc3oc2=O)n(-c2nc3ccccc3[nH]2)n1	GPR151 ag 8.1 | GPR151 confirm inactive | GPR119 counter inactive
CCOc1cccc(/C=N\NC(=O)C2C(=O)NCC2c2ccccc2)c1O (centres undefined)	none
COc1ccc(CN2CCN(Cc3cnc(-c4ccccc4)s3)CC2CCO)cc1C (centres undefined)	GPR151 ag 6.7 | GPR151 confirm inactive | GPR119 counter inactive
COc1ccc(CCNc2nc(N3CCN(Cc4ccc5c(c4)OCO5)CC3)ncc2C)cc1	none
CCOC(=O)Cn1nnnc1CN(Cc1ccccc1)Cc1cc2cc(C)ccc2[nH]c1=O	GPR151 ag 6.4 | GPR151 confirm inactive | GPR119 counter inactive
CC(CN(C)C)CN1c2ccccc2Sc2ccccc21 (centres undefined)	none
O=C(O)CN(CCOCCOCCN(CC(=O)O)CC(=O)O)CC(=O)O	none
COc1ccc(CN2CCN(CCCc3ccccc3)C(CCO)C2)c(O)c1 (centres undefined)	none
CCOc1cccc2cc(-c3cn4cc(C)ccc4n3)c(=O)oc12	GPR151 ag 10.5 | GPR151 confirm inactive | GPR119 counter inactive
CN(C)S(=O)(=O)c1ccc(C(=O)OCCCC(=O)c2ccc(F)cc2)cc1	GPR151 ag 11 | GPR151 confirm inactive | GPR119 counter inactive
CC(NC(=O)CCn1c(=O)[nH]c2ccsc2c1=O)C12CC3CC(CC(C3)C1)C2 (centres undefined)	GPR151 ag 12 | GPR151 confirm inactive | GPR119 counter inactive
CCOC(=O)C1CCN(Cc2ccccc2[N+](=O)[O-])CC1	none
CNS(=O)(=O)c1cccc(C(=O)OCc2cc(C(C)=O)ccc2OC)c1	GPR151 ag 5.0 | GPR151 confirm inactive | GPR119 counter inactive
